Compounds with a hit are over-represented: about 1.4% of the library has one in this group of screens.
USP1 inh – USP1/UAF1 (human) deubiquitinase inhibition; actives 0.23% (n = 390,000); AID 743255; O94782; Potency, µM (series often up to 57.1 µM), most hits filed as inhibitors; recombinant USP1/UAF1, Ub-Rhodamine cleavage fluorescence; also: nearly all actives have a fitted effect of over 60% in size
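USP1/UAF1 complex at 1 nM was preincubated with compound for 15 min at room temperature, then Ub-Rho substrate (150nM final) was added. Fluorescence (480/540 nm) was read kinetically, 6 reads every 60 seconds.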
EPAC2 antagonist – antagonists of human EPAC2; EPAC2 GEF exchange of Rap1B-BODIPY-GDP, fluorescence; Potency, µM (series often up to 114 µM), actives largely listed as inhibitors; actives 0.18% (n = 360,000); AID 720708; also: nearly all actives have a fitted effect of over 45% in size
BRCA1 expr up – BRCA1 expression activation; AID 624202; MCF7-BRCA1-FFLuc reporter, luminescence, 48 h; response scale: scaled: vehicle 0%, 10 µM genistein 100%; actives 1.1% (n = 380,000); Potency, µM (series often up to 46.1 µM), usual class: activators; also: nearly all actives have a fitted effect of over 80% in size
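Cells: MCF7-BRCA1-FFLuc, 2000/well. Exposure: 48 h, 37 °C, 5% CO2. Read: luminescence, 15 min post-substrate. Controls: genistein 10 microM (maximal activation), DMSO (neutral).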
EPAC1 antag – EPAC1 (human) antagonism. O95398. EPAC1 GEF assay, Rap1b-BODIPY-GDP exchange fluorescence. Potency, µM (doses to about 115 µM), actives largely listed as inhibitors. actives 0.14% (n = 360,000). AID 720709; also: nearly all actives have a fitted effect of over 50% in size
Target sequence (O95398 whole entry, looked up): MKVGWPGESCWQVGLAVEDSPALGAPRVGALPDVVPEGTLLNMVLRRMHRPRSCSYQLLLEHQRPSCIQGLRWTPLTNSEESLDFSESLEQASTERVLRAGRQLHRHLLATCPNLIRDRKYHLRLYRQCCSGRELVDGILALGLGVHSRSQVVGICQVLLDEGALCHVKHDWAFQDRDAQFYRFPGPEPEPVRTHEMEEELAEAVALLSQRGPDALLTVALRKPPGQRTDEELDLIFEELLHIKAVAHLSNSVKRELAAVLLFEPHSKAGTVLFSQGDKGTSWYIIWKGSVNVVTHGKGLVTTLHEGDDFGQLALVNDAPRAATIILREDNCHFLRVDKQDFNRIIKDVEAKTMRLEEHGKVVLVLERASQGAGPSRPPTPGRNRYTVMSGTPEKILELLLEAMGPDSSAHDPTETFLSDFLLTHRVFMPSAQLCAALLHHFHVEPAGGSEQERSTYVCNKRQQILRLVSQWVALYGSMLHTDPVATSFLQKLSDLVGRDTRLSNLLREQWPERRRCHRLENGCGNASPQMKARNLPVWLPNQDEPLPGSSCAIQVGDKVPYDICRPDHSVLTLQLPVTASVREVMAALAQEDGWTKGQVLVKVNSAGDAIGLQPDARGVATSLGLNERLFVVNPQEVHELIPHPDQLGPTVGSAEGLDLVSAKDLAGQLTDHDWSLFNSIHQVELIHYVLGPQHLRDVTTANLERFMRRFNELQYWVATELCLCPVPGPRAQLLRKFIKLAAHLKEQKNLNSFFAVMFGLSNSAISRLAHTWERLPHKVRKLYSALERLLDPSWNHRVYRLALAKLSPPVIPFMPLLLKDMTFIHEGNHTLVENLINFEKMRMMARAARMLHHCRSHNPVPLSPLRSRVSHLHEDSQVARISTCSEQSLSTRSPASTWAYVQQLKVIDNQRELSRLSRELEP
EPAC2 ag – activates human EPAC2 exchange factor | Q8WZA2 | EPAC2 activation, biochemical qHTS; response scale: 100% = 6.5 mM cAMP response | Potency, µM (series often up to 154 µM), most hits filed as activators | actives 0.079% (n = 360,000) | AID 720711; also: nearly all actives have a fitted effect of over 50% in size
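qHTS, titration series. 100 nM EPAC2 / 250 nM Rap1B-BODIPY-GDP / 50 uM GDP; RT; ex 480/em 540 nm, 5-min reads to 30 min. Norm. to 6.5 mM cAMP = activation.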
EPAC1 ag – EPAC1 (human) agonism; EPAC1 agonist qHTS, biochemical assay; response scale: 100% = response to 6.5 mM cAMP; actives 0.073% (n = 360,000); Potency, µM (titrated, usually from 154 µM), usual class: activators; also: nearly all actives have a fitted effect of over 60% in size
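Multi-concentration qHTS readout: loss of Rap1B-bound BODIPY-GDP fluorescence driven by 100 nM EPAC1 with excess GDP (50 uM), monitored kinetically at room temperature; agonist response expressed relative to 6.5 mM cAMP.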
Large screens that a line does not name were inactive. Calls follow the shape of the dose curve; as a rule, active = well fitted curve in the direction sought with a large enough effect; inconclusive = small, poorly fitted or top-dose-only effect, or another doubt; inactive = no such curve, though single readings can be large; an effect the other way counts as inactive or inconclusive.

O=c1c(S(=O)(=O)c2ccccc2)cn(Cc2cccc(F)c2)c2cc(N3CCOCC3)c(F)cc12	none (no result: EPAC2 antagonist, BRCA1 expr up, EPAC1 antag, EPAC2 ag, EPAC1 ag)
Cc1cccc(Nc2ncc3c(n2)CC(C)CC3=O)c1 (stereo not given)	BRCA1 expr up 5µM
O=C(CSc1ccccc1)Nc1ccccc1C(=O)O	BRCA1 expr up inconclusive
COCCNC(=O)C1(C)CCN(C(=O)c2ccc(SC(F)(F)F)cc2)C1 (stereo not given)	none (no result: USP1 inh)
Cc1cc(C(=O)N/N=C2\CC(=O)c3ccccc32)c(C)n1-c1ccccc1	USP1 inh inconclusive
CC1Sc2ccc(C(=O)OCc3ccccc3Cl)cc2NC1=O (stereo not given)	BRCA1 expr up 6.31µM, EPAC1 ag 50.1µM
O=C(COC(=O)/C=C/c1cccc(C(F)(F)F)c1)Nc1cccc(S(=O)(=O)NC2=NCCC2)c1	none
C[n+]1ccnc2cc(Cl)ccc21	none (no result: USP1 inh, EPAC2 antagonist, EPAC1 antag, EPAC2 ag, EPAC1 ag)
CCc1nnc(NS(=O)(=O)c2ccc(N/C=C\C(=O)c3ccc4ccccc4c3)cc2)s1	EPAC1 antag 50µM
CN(C)C(=O)CNc1ccn2nc(-c3cccc(Cl)c3)cc2n1	BRCA1 expr up 5µM (no result: USP1 inh)
O=[N+]([O-])c1cccc(C=NN2CCCCCC2)c1	BRCA1 expr up 13µM
O=C(NCCSc1ccccc1)c1ccc(Br)cc1	BRCA1 expr up inconclusive
CC1CCCN(c2ccc(C(=O)NCc3ccccc3)cn2)C1 (stereo not given)	BRCA1 expr up 6.3µM
COc1ccc(C(=O)O/N=C(/c2cccs2)C(C)(C)C)cc1	none
CC(C)(C)C1CCc2c(sc(NC(=O)C3CC=CCC3C(=O)O)c2C#N)C1 (stereo not given)	none
O=C(Nc1ccc(Cl)c(C(F)(F)F)c1)C1CCN(S(=O)(=O)c2cccc3nonc23)CC1	none (no result: EPAC2 antagonist, EPAC1 antag, EPAC2 ag, EPAC1 ag)
c1ccc2oc(-c3[nH]ncc3CN3CCSCC3)cc2c1	none
CCCn1c(SC(C)C(=O)NC2CCCC2)n[nH]c1=O (stereo not given)	none
N#C/C(C(=O)N1CCCCC1)=C1\Nc2ccccc2S1	BRCA1 expr up 8.91µM
Cn1c2ccccc2c2cc(/C=N/NC(=O)c3cc(O)ccc3O)ccc21	USP1 inh inconclusive, EPAC1 antag 56µM
Cc1nn(Cc2ccccc2)c(C)c1CNC(=O)[C@H](C)N=C1NS(=O)(=O)c2ccccc21	none
OCCOCCN1CCN(C2=Nc3ccccc3Sc3ccccc32)CC1	none
Cc1ccccc1NC(=O)Nc1ccc2c(c1)OCO2	BRCA1 expr up 5.62µM
CCC(Cc1ccccc1)NC(=O)CCS(=O)(=O)c1cc2c(cc1Cl)NC(=O)CO2 (stereo not given)	none (no result: EPAC2 antagonist, EPAC1 antag, EPAC2 ag, EPAC1 ag)
Cc1ccc(NC(=S)NC(=O)c2cccs2)cc1F	BRCA1 expr up 3.5µM
CNc1ccc(/C=C\CCCO)cn1	BRCA1 expr up 10µM (no result: USP1 inh)
O=C(NCc1cccs1)c1ccncc1	none
Nc1nonc1-c1noc(CCCN2C(=O)c3ccccc3C2=O)n1	BRCA1 expr up 4.5µM
Cc1c(Cl)cccc1Nc1nc(N)nc(CSc2ncccn2)n1	BRCA1 expr up 10µM
Cc1cccc(-c2nc3cc([N+](=O)[O-])ccc3o2)c1	BRCA1 expr up 2.5µM
O=C(NCCc1ccccc1)c1cnc2sc(N3CCCCC3)nn2c1=O	none (no result: EPAC2 antagonist, BRCA1 expr up, EPAC1 antag, EPAC2 ag, EPAC1 ag)
CCOc1ccccc1OCC(=O)NN=C1CCCC(=O)C1	none
Cc1ccc(NC(=S)/C(C#N)=C2/Nc3ccccc3S2)cc1	EPAC2 antagonist 20µM, EPAC1 antag inconclusive
N/C(=N\OC(=O)/C=C/c1ccccc1Cl)c1cccnc1	BRCA1 expr up 4µM
CC1CCc2nc(/C(C#N)=C/c3ccncc3)sc2C1 (stereo not given)	BRCA1 expr up 11µM
O=C(Nc1ccc(C(=O)O)cc1)/C(=C\C=C\c1ccccc1)NC(=O)c1ccccc1Br	BRCA1 expr up 10µM
Cc1ccc(C)c(NC(=O)N2CCc3ccccc3C2)c1	BRCA1 expr up 3.5µM
COc1ccc(-c2ccc(=N)n(CCCC(=O)O)n2)cc1	none (no result: USP1 inh, EPAC2 antagonist, EPAC1 antag, EPAC2 ag, EPAC1 ag)
O=[N+]([O-])c1cc(Cl)cc(/C=N/NC(=S)Nc2ccc(S(=O)(=O)N3CCOCC3)cc2)c1O	USP1 inh inconclusive, EPAC2 antagonist 56.2µM, EPAC1 antag inconclusive

High-throughput results deposited in PubChem by National Center for Advancing Translational Sciences (NCATS).
